Reference: PubChem BioAssay (Tox21)
Results filed as inconclusive are left out. Calls of active or inactive are those of the source. Calls come from the whole dose curve; as a rule, active = well fitted cell-killing curve with a large enough effect in the repeat runs; inconclusive = weak or mixed curves; inactive = flat fitted curve, though single readings scatter.

assay: qHTS RealTime-Glo MT Cell Viability Assay in HepG2 cells - 32 hour (AID 1224877); conditions: RealTime-Glo luminescence; series mostly up to 76.8 µM; activity change, negative = cytotoxic: at the top concentration; note: nearly all actives have a fitted effect of over 55% in size
Source text: U.S. Tox21 Program National Center for Advancing Translational Sciences [NCATS] NIH Chemical Genomics Center [NCGC] U.S. Environmental Protection Agency [EPA] National Institutes of Environmental Health Sciences [NIEHS] National Toxicology Program [NTP] U.S. Food and Drug Administration [FDA] Tox21 Assay Overview: Measure of cell viability is critical in the cell-base assay. Analysis of cell viability is necessary for the characterization of cell responses to cytotoxic drugs and environmental stress. A RealTime-Glo MT Cell Viability Assay to monitor cell viability in real time of continues cell culture during 40 hours of compound treatment was used to screen Tox21 10K library compounds in HepG2 cells. The RealTime-Glo MT Cell Viability Assay is a nonlytic, homogeneous, bioluminescent method to measure cell viability in real time using a simple, plate-based method. The assay involves adding NanoLuc luciferase and a cell-permeant prosubstrate to cells in culture. Viable cells reduce the proprietary prosubstrate to generate a substrate for NanoLuc luciferase. This substrate diffuses from cells into the surrounding culture medium, where it is rapidly used by the NanoLuc Enzyme to produce a luminescent signal. The signal correlates with the number of viable cells, making the assay well suited for cytotoxicity studies.
Tox21 Assay Protocol Summary: The mixture of HepG2 cell suspension and reagents were dispensed at 600cells/6 ul/well in 1536-well tissue culture treated black solid bottom plates using a Multidrop dispenser. After the assay plates were incubated at a 37 C/5% CO2 incubator for 5 hours, 23 nL of compounds dissolved in DMSO, positive and negative controls was transferred to the assay plate by a pintool work station. The plates were incubated at 37 C for 40 hours. The luminescence intensity were measured at 0h, 8h, 16h, 24h, 32h and 40h time points using ViewLux plate reader during compound treatment.
% is set by controls: 0 for no effect and ±100 for the full control effect.

Compound | activity change, negative = cytotoxic
CCC(=O)O[C@]1(C(=O)CCl)[C@@H](C)C[C@H]2[C@@H]3CCC4=CC(=O)C=C[C@]4(C)[C@@]3(F)[C@@H](O)C[C@@]21C | -22.5% [at 35.3 µM] (inactive)
Cc1oc(-c2ccccc2)nc1CCOc1cccc2c1ccn2CCC(=O)O | -7.02% (inactive)
CCOC(=O)C(O)c1ccccc1 (stereo not given) | 0.735% [at 35.3 µM] (inactive)
CCOC(=O)C(F)(F)F | 0.653% (inactive)
CCCCc1nc2cccnc2n1Cc1ccc(-c2ccccc2-c2nnn[nH]2)cc1 | 3.01% (inactive)
CN(C)c1ccc(CCO)cc1 | -4.73% (inactive)
CCCCO | 1.29% (inactive)
OCCNCc1ccccc1 | 1.44% (inactive)
CC(C)Cc1ccc(C(C)C(=O)OCc2ccccn2)cc1 (stereo not given) | -11.6% [at 35.3 µM] (inactive)
CC(C)Nc1ccc(NC(C)C)c2c1C(=O)c1ccccc1C2=O | -14.3% [at 35.3 µM] (inactive)
CC(C)CC(=O)C1C(=O)c2ccccc2C1=O | -8.28% (inactive)
CCNc1cc(O)ccc1C | -1.04% (inactive)
CN(C)CCN(Cc1ccccc1)c1ccccn1 | -11.1% [at 35.3 µM] (inactive)
CCN(CC)CCNC(=O)c1cc(Br)c(N)cc1OC | -0.707% [at 35.3 µM] (inactive)
C=C1C(=C/C=C2\CCC[C@]3(C)[C@@H]([C@H](C)/C=C/[C@@H](O)C4CC4)CC[C@@H]23)C[C@@H](O)C[C@@H]1O | -11.5% [at 35.3 µM] (inactive)
O=C(O)c1nc(Cl)c(Cl)c(Cl)c1Cl | 5.31% (inactive)
CC1=CC[C@H](C(C)C)C=C1 | -4.11% (inactive)
C/C(=C(\CCOP(=O)(O)O)SC(=O)c1ccccc1)N(C=O)Cc1cnc(C)nc1N | 2.64% [at 6.97 µM] (inactive)
COc1cc2nc(N3CCN(C(=O)C4COc5ccccc5O4)CC3)nc(N)c2cc1OC (stereo not given) | -7.66% [at 35.3 µM] (inactive)
Cc1nn(C)c(Oc2ccccc2)c1/C=N/OCc1ccc(C(=O)OC(C)(C)C)cc1 | -12% (inactive)

Compound | activity change, negative = cytotoxic
CCN(CC)CCOC(=O)C(Cc1cccc2ccccc12)CC1CCCO1 (stereo not given) | 1.36% [at 35.3 µM] (inactive)
O=C1C(O)=C(O)C(=O)C(O)=C1O | -2.04% [at 35.3 µM] (inactive)
O=C(OCCCCCCOC(=O)c1ccccc1)c1ccccc1 | -6.4% (inactive)
C=C(C)C(=O)OCCO | -0.779% (inactive)
CC(=O)c1ccc2c(c1)N(CCCN(C)C)c1ccccc1S2 | -6.22% [at 35.3 µM] (inactive)
CCCCC1=NC2(CCCC2)C(=O)N1Cc1ccc(-c2ccccc2-c2nn[nH]n2)cc1 | 2.09% [at 35.3 µM] (inactive)
Clc1ccc(Cn2c(CN3CCCC3)nc3ccccc32)cc1 | -18.2% [at 35.3 µM] (inactive)
c1ccc(CNCCNCc2ccccc2)cc1 | 0.928% [at 35.3 µM] (inactive)
CC(=O)NO | -1.49% [at 35.3 µM] (inactive)
Cc1cccc(C)c1OCC(=O)N[C@@H](Cc1ccccc1)[C@@H](O)C[C@H](Cc1ccccc1)NC(=O)[C@H](C(C)C)N1CCCNC1=O | -5.1% [at 35.3 µM] (inactive)
C=CC(=O)OCCOc1ccccc1 | -2.43% (inactive)
O=C(O)c1ccc(S(=O)(=O)O)cc1C(=O)O | 6.39% (inactive)
CCCCC(=O)OCC(=O)[C@H]1[C@H](C)C[C@H]2[C@@H]3C[C@H](F)C4=CC(=O)C=C[C@]4(C)[C@@]3(F)[C@@H](O)C[C@@]21C | -4.9% [at 35.3 µM] (inactive)
Nc1ccc(N)c2c1C(=O)c1ccccc1C2=O | -11.8% (inactive)
CCC(C)c1cc(C(C)(C)C)c(O)c(C(C)(C)C)c1 (stereo not given) | 0.886% (inactive)
COS(=O)(=O)C(F)(F)F | -3.15% (inactive)
CC(C)O.CC(C)O.CCOC(=O)/C=C(\C)O.CCOC(=O)/C=C(\C)O.[Ti] | -0.901% (inactive)
CCOC(=O)C(=O)CCc1ccccc1 | 2.57% [at 35.3 µM] (inactive)
NC(N)=NCCC[C@H](N)C(=O)O | 2.81% [at 6.97 µM] (inactive)
Cc1cc(C(=O)O)ccc1[N+](=O)[O-] | 0.988% (inactive)
